# Screens from PubChem.
# Lamin A splicing: modulators of lamin A splicing | HeLa LMNA splicing GFP/RFP minigene ratio, 48 h | Potency, µM (series often up to 46.1 µM), hits mostly inhibitors | actives 0.01% (n = 200,000) | AID 1487; active means well fitted inhibition curve with a large enough effect in the signal ratio, with a control signal flat, not every such curve was filed as active; inconclusive means small, poorly fitted or top-dose-only effect, or effect the other way, or a change in a side signal; the % refers to the signal ratio
#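 S3 HeLa cells stably expressing lamin A-EGFP splicing minigene plus DsRed2, 600 cells/well, 48 h compound exposure at 37C. Laser-scanning cytometry; analysed as GFP (500-530 nm)/RFP (575-640 nm) total intensity ratio; 0.5% DMSO vehicle.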
# Rango dissoc inh: inhibitors of RanGTP-induced Rango-importin beta complex dissociation; O95149+P62826; actives 0.071% (n = 340,000); Potency, µM (highest dose often 46.1 µM); Biochemical FRET Rango-importin beta, RanGTP-induced dissociation; further: nearly all actives have a fitted effect of over 45% in size
#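 Rango/importin beta premix (0.1/0.25 uM final), PBS + 1 mM DTT + 0.02% Tween-20 + 0.1% BSA; cpd 5 min RT; FRET pre-read; + RanGTP-RCC1 (0.6 uM Ran, 2 mM GTP, 0.2 uM RCC1); 45 min RT; FRET post-read, ex 430, em 486/530 nm.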
# Chronic BCR inh: chronic active BCR signaling inhibition; ABC-DLBCL IkBa-CBG/CBR reporter, luminescence ratio, 4 h; Potency, µM (titrated, usually from 46.1 µM), usual class: inhibitors; actives 0.05% (n = 340,000); AID 493014; active means well fitted inhibition curve with a large enough effect in the signal ratio, with a control signal flat, not every such curve was filed as active; inconclusive means small, poorly fitted or top-dose-only effect, or effect the other way, or a change in a side signal; the % refers to the signal ratio
#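 Compounds up to 46 uM were incubated four hours with TMD8 cells whose green CBG68 luciferase is fused to IkappaBalpha; red CBR luminescence normalised the signal, and concentration-effect curves were fitted to fusion, red and ratio data.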
# Luc counter: blocks Kinase-Glo luciferase, a counter-screen artifact; Potency, µM (highest dose often 38.3 µM), most hits filed as inhibitors; Kinase-Glo luciferase, ATP luminescence, 8 min; actives 0.28% (n = 200,000); Q27757; active means well fitted curve in the direction sought with a large enough effect; inconclusive means small, poorly fitted or top-dose-only effect, or another doubt; inactive means no such curve, though single readings can be large; an effect the other way counts as inactive or inconclusive; further: nearly all actives have a fitted effect of over 60% in size
#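 Compound is pinned into ATP-containing buffer (10 uM ATP, imidazole pH 7.2, 7 mM MgCl2). Kinase-Glo luciferase reagent is then added. Light output is recorded following an 8-min room-temperature incubation.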
# Tb PFK inh-1: inhibitors of T. brucei phosphofructokinase; O15648; T. brucei PFK, ADP-Glo luminescence; Potency, µM (top dose mostly 57.5 µM), actives largely listed as inhibitors; actives 0.17% (n = 330,000); AID 485367; active means well fitted curve in the direction sought with a large enough effect; inconclusive means small, poorly fitted or top-dose-only effect, or another doubt; inactive means no such curve, though single readings can be large; an effect the other way counts as inactive or inconclusive; further: nearly all actives have a fitted effect of over 60% in size
# Target sequence (O15648 whole entry, looked up): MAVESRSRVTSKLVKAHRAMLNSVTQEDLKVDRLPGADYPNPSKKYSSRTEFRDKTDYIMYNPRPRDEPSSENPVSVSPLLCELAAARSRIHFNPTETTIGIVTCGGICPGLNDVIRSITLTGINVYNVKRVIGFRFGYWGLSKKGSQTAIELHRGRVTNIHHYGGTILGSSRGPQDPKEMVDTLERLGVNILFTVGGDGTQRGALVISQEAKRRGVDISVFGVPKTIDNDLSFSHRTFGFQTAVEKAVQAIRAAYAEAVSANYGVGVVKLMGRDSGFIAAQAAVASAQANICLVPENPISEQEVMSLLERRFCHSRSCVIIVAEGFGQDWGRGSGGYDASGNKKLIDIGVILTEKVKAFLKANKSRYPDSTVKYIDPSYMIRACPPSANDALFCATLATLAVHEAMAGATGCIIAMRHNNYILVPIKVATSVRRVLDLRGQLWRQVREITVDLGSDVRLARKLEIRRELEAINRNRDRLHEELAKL
#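 Compounds were pin-transferred as a titration series up to 57 uM into substrate buffer (0.5 mM F6P, 0.1 mM ATP, pH 8.0), then 1.25 nM PFK was added and reactions ran 45 min before ADP-Glo detection.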
# Rango-impB inh: inhibitors of Rango-importin beta complex formation; Q14974; Rango CFP/YFP FRET sensor + importin beta, 45 min; Potency, µM (highest dose often 92.2 µM); actives 0.031% (n = 340,000); further: nearly all actives have a fitted effect of over 15% in size
#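 FRET biosensor (snurportin 1 IBB flanked by EYFP and cerulean), 50 nM, with compound 5 min, then 0.125 microM importin beta in PBS, 1 mM DTT, 0.02% Tween-20, 0.1% BSA. CFP/YFP ratio read after 45 min at room temperature; pre-read flags interference.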
# TbPFK ATP: inhibits T. brucei PFK measured by ATP depletion | actives 47% (n = 1,100) | shares compounds with Tb PFK inh-1 | Potency, µM (series often up to 57.5 µM) | Tb PFK enzyme, ATP depletion, Kinase-Glo Plus luminescence; further: nearly all actives have a fitted effect of over 60% in size
# Tb PFK inh-2: T. brucei PFK enzyme inhibition, hit validation. shares compounds with Tb PFK inh-1. purified T. brucei PFK, ADP-Glo luminescence, 45 min. Potency, µM (titrated, usually from 57.5 µM), usual class: inhibitors. actives 41% (n = 1,100). AID 504637; active means well fitted curve in the direction sought with a large enough effect; inconclusive means small, poorly fitted or top-dose-only effect, or another doubt; inactive means no such curve, though single readings can be large; an effect the other way counts as inactive or inconclusive; further: nearly all actives have a fitted effect of over 60% in size
# A number is an active result; - = inactive; ? = inconclusive; . = no result given. The list is not random: actives were taken first. Their share in the collection is about 0.44%. Unless noted, the call rests on the fitted dose curve.
SMILES,Lamin A splicing,Rango dissoc inh,Chronic BCR inh,Luc counter,Tb PFK inh-1,Rango-impB inh,TbPFK ATP,Tb PFK inh-2
Cc1nc2ccc(Nc3nc4cc(S(=O)(=O)N5CCOCC5)ccc4o3)cc2s1,-,?,-,-,-,?,.,.
Cc1ccc(/C=C2\C(=O)NC(=O)N(CCc3ccc(F)cc3)C2=O)o1,-,-,-,-,-,?,.,.
CCOc1ccccc1NC(=O)Cn1c(=O)oc2ccccc21,-,-,?,-,-,-,.,.
COc1ccc(/C=C2/C(=O)NC(=O)N(Cc3ccco3)C2=O)cc1,.,.,-,-,?,.,.,.
CC(=O)Oc1ccc(CC(C(=O)O)N2C(=O)c3ccccc3C2=O)cc1 (centres undefined),.,-,-,.,?,-,17µM,?
C=C(C)C(=O)Nc1cccc(C2=NOC3(C2)C[C@@H](C(N)=O)N(C(=O)C(=C)C)C3)c1 (some centres undefined),.,-,-,.,?,-,2.7µM,1.7µM
CC(=O)Nc1nc(C)c(-c2csc(Nc3ccccn3)n2)s1,?,-,?,-,-,-,.,.
CC(Cc1ccccc1)NC(=O)Cc1ccc([N+](=O)[O-])cc1 (centres undefined),.,-,-,.,?,-,.,.
O=C(/C=C/c1ccc(OCCCF)cc1)NCc1cccc(Cl)c1,-,-,-,-,?,-,?,?
CCN(CC)CCOC(=O)c1ccc(N/C=C(/C#N)c2nc(-c3ccc4c(c3)OCO4)cs2)cc1,.,-,-,.,?,?,-,?
O=C1/C(=C/c2cccc([N+](=O)[O-])c2)N2CCC1CC2,-,-,?,-,-,-,.,.
Cc1ccccc1-n1c(C)nc2ccccc2c1=O,?,-,-,-,-,-,.,.
COc1ccc(-c2cc(C(=O)NCc3cccnc3)no2)cc1OC,-,-,?,-,-,-,.,.
O=C(c1cc([N+](=O)[O-])ccc1N1CCNCC1)N1CCOCC1,-,-,-,-,?,-,.,.
COC(=O)C1=C(c2cc3ccccc3o2)C[C@@H]2CC[C@H]1N2C(=O)N1CCOCC1,.,-,.,.,.,-,.,.
COC(=O)C1=C(c2ccc(OC)c(OC)c2)C[C@@H]2CC[C@H]1N2C(=O)NCc1cc(C)oc1C(F)(F)F,.,-,-,.,-,-,.,.
COc1ccc(C(=O)NCc2ccc(Cl)c(Cl)c2)cc1OC,?,-,-,-,13µM,-,8.5µM,27µM
CN(C)c1cc(Cl)c2nonc2c1N,.,-,-,.,?,-,21µM,?
Clc1ccc(CN2C3=NCCN3c3ccccc32)cc1Cl,-,-,?,.,6.7µM,-,3µM,6µM
C/C(=N\NC(=O)c1cc(O)cc(O)c1)c1ccc(NC(=O)Cc2ccccc2)cc1,.,-,?,.,?,-,?,?
CN(C)CCN(CC1CCCN(Cc2ccccc2F)C1)C(=O)Cc1ccccc1F (centres undefined),.,-,-,.,-,-,.,.
O=C(c1cccs1)c1cn(Cc2ccccc2Cl)c2ccccc12,-,-,-,-,-,-,.,.
O=C(Cc1ccc(Cl)c(Cl)c1)N/N=C/c1cccnc1,.,-,-,.,12µM,-,5.4µM,12µM
N=c1n(CCO)c2ccccc2n1CCOc1ccccc1,-,-,-,-,24µM,-,13µM,21µM
CCOC(=O)C(O)(c1ccc(N=c2ccccn2C)cc1)C(F)(F)F (centres undefined),.,-,-,.,-,-,.,.
SMILES,Lamin A splicing,Rango dissoc inh,Chronic BCR inh,Luc counter,Tb PFK inh-1,Rango-impB inh,TbPFK ATP,Tb PFK inh-2
CC1(C)NC(=S)C(C)(C)N1N=O,.,-,.,.,.,-,.,.
Cc1ccc(S(=O)(=O)CCC(=O)c2cccc([N+](=O)[O-])c2)cc1,.,-,?,.,13µM,-,21µM,?
Nc1ccn(Cc2cccc(Cl)c2)n1,-,-,-,-,27µM,-,19µM,?
CCOC(=O)C1CCN(/C=C2/C(=O)NC(=O)N(Cc3ccco3)C2=O)CC1,-,-,-,-,?,?,?,?
COc1ccc(OC)c(CC(=O)O)c1,-,-,-,-,-,-,.,.
CCOC(=O)C1(CCc2ccccc2)CCN(C(C)CSC)CC1 (centres undefined),.,-,.,.,.,-,.,.
N#Cc1c(F)cccc1NCc1cccnc1,.,-,-,.,?,-,?,-
CCCCNC(=O)NC(C(N)=O)P(=O)(OCC)OCC (centres undefined),.,-,-,.,-,-,.,.
Cc1ccc(C2=NC(C)(C)N3C2C3c2ccc([N+](=O)[O-])cc2)cc1 (centres undefined),-,-,-,-,-,-,.,.
Cc1cc(Nc2ccccc2N2CCOCC2)n2ncnc2n1,-,-,?,-,-,-,.,.
O=C(CSc1ccsc1[N+](=O)[O-])Nc1cc(F)ccc1F,.,-,?,-,?,-,6.7µM,?
O=C(Nc1c(F)cc(F)cc1F)c1cccn(Cc2ccccc2)c1=O,-,-,-,-,-,-,.,.
Cc1cc(OCC(=O)N2CCN(CCc3ccncc3)CC2)cc(C)c1Cl,-,.,.,.,.,.,.,.
Cc1c(N=Cc2c(O)n(CCc3ccc(F)cc3)c(=O)[nH]c2=O)c(=O)n(-c2ccccc2)n1C,-,-,?,-,-,-,.,.
CN(C)c1ccc(/C=C/[N+](=O)[O-])cc1,?,-,-,-,-,-,.,.
CN1CCN(c2ccc([N+](=O)[O-])c(Sc3ccccn3)c2)CC1,.,-,?,.,-,-,.,.
C=C(C)C(=O)Nc1cccc(C2=NOC3(C2)C[C@@H](C(N)=O)N(C(=O)c2ccc(Cl)cc2)C3)c1 (some centres undefined),.,-,-,.,9.5µM,-,0.67µM,0.95µM
O=C(COc1ccc(Br)cc1)N1CCN(C2CCCC2)CC1,-,-,-,-,-,-,.,.
O=C(CN1CCOCC1)Nc1ncc(Cc2cccc(Cl)c2)s1,-,-,-,-,?,-,?,?
CC1CN(S(=O)(=O)c2cc(C(=O)NCc3ccncc3)ccc2Cl)CC(C)O1 (centres undefined),.,-,-,.,?,-,?,?
CN(c1ccccc1)c1ccc(/C=C/[N+](=O)[O-])cc1,?,-,?,-,?,-,17µM,24µM
CC(=O)Oc1ccc(/C=C/c2cc(OC(C)=O)cc(OC(C)=O)c2)cc1,?,.,.,-,.,.,.,.
NC1C[C@H]1c1ccccc1 (some centres undefined),.,.,.,-,.,.,.,.
NC(=O)c1c(NC(=O)c2ccc(S(=O)(=O)N(CCCl)CCCl)cc2)sc2c1CCCCC2,-,-,-,-,-,?,.,.
